Results published in PubChem BioAssay AID1159580 (chemical genetic matrix, 2015).
Where “and” joins values, the source holds several entries; their conditions need not be identical. Equal entries are not always repeated. The whole screen tested about 5,500 compounds, of which about 2,000 (36%) were called active. Not shown: some 18% with an inconclusive outcome. Cut-off read from the data, not from the text of the source: active = normalized growth mostly below about 0.91 (no sharp cut-off); inconclusive = no clear call, values can overlap the other calls; inactive = mostly above about 0.92. Some of the results follow.

Assay: chemical genetic growth profiling, strain panel (AID 1159580);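 note: tested at 20 µM; growth read once vehicle control cultures reached saturation at 30 °C; 1 = growth at the plate median or of vehicle wells; lower values mean less growth of the strain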
Conditions: S. cerevisiae deletion strains, growth OD
[1] = locus YHR030C, strain SLT2, hits give low values
[2] = locus YHR079C, strain IRE1, hits give low values
[3] = locus YJL095W, strain BCK1, hits give low values
[4] = locus YJR066W, strain TOR1, hits give low values
[5] = locus YLR113W, strain HOG1, hits give low values
[6] = locus YMR263W, strain SAP30, hits give low values
[7] = locus YMR307W, strain GAS1, hits give low values
[8] = locus YNL183C, strain NPR1, hits give low values
[9] = locus YOR231W, strain MKK1, hits give low values
[10] = locus YPL241C, strain CIN2, hits give low values
[11] = locus YPL256C, strain CLN2, hits give low values

Measured: normalized growth

NCCCNCCCCNCCCN
inactive: locus YAL040C, strain CLN3, hits give low values 0.997 | locus YCL061C, strain MRC1 (second series), hits give low values 1.01 | locus YDR363W, strain ESC2, hits give low values 1.02 | locus YER002W, strain NOP16, hits give low values 1.02 | locus YGR078C, strain PAC10, hits give low values 1.01 | [1] 1.01 | [2] 0.994 | [3] 0.98 | [4] 0.925 | [5] 0.975 | [6] 0.995 | [7] 1.01 | locus YNL128W, strain TEP1, hits give low values 0.962 | locus YNL175C, strain NOP13, hits give low values 0.978 | [8] 0.93 | locus YNL197C, strain WHI3, hits give low values 0.992 | locus YNL224C, strain SQS1, hits give low values 0.986 | locus YOR083W, strain WHI5 (second series), hits give low values 0.994 | [9] 0.999 | [10] 1 | [11] 1.02

CC(C)=CC1C(C(=O)O)C1(C)C (stereo not given)
inactive: locus YAL013W, strain DEP1, hits give low values 0.988 | locus YAL021C, strain ccr4, hits give low values 0.989 | locus YAL026C, strain drs2, hits give low values 0.962 | locus YAL030W, strain snc1, hits give low values 0.976 | locus YBL061C, strain skt5, hits give low values 0.963 | locus YBR009C, strain hhf1, hits give low values 0.939 | locus YBR021W, strain FUR4, hits give low values 1.03 | locus YBR023C, strain chs3, hits give low values 0.966 | locus YBR171W, strain sec66, hits give low values 0.96 | locus YBR229C, strain ROT2, hits give low values 0.996 | locus YBR231C, strain swc5, hits give low values 0.985 | locus YBR279W, strain paf1, hits give low values 0.976 | locus YCL011C, strain gbp2, hits give low values 0.962 | locus YCL016C, strain dcc1, hits give low values 0.987 | locus YCL029C, strain bik1, hits give low values 0.981 | locus YCL061C, strain MRC1, hits give low values 0.987 | locus YCL069W, strain vba3, hits give low values 0.972 | locus YCR088W, strain abp1, hits give low values 0.983 | locus YDL005C, strain med2, hits give low values 0.976 | locus YDL035C, strain GPR1, hits give low values 0.998 | locus YDL040C, strain nat1, hits give low values 0.965 | locus YDL074C, strain BRE1, hits give low values 1.01 | locus YDL101C, strain DUN1, hits give low values 1.02 | locus YDL185W, strain tfp1, hits give low values 0.954 | locus YDL192W, strain arf1, hits give low values 0.966 | locus YDR001C, strain nth1, hits give low values 0.962 | locus YDR069C, strain doa4, hits give low values 0.967 | locus YDR101C, strain arx1, hits give low values 0.979 | locus YDR137W, strain rgp1, hits give low values 0.97 | locus YDR150W, strain NUM1, hits give low values 0.983 | locus YDR159W, strain sac3, hits give low values 0.959 | locus YDR162C, strain NBP2, hits give low values 1.08 | locus YDR195W, strain ref2 0.997 | locus YDR297W, strain sur2, hits give low values 0.979 | locus YDR318W, strain mcm21, hits give low values 0.977 | locus YDR334W, strain swr1, hits give low values 0.976 | locus YDR335W, strain msn5, hits give low values 0.977 | locus YDR388W, hits give low values 0.98 | locus YDR392W, strain spt3, hits give low values 0.883 | locus YDR502C, strain sam2, hits give low values 1.01 | locus YEL003W, strain gim4, hits give low values 0.971 | locus YEL037C, strain rad23, hits give low values 0.966 | locus YEL061C, strain CIN8 (second series), hits give low values 0.967 | locus YEL061C, strain CIN8, hits give low values 0.996 | locus YER015W, strain faa2, hits give low values 0.983 | locus YER016W, strain bim1, hits give low values 0.982 | locus YER110C, hits give low values 0.951 | locus YER111C, strain swi4, hits give low values 0.972 | locus YER155C, strain BEM2 (second series), hits give low values 0.972 | locus YER155C, strain BEM2, hits give low values 0.999 | locus YER167W, strain BCK2, hits give low values 0.997 | locus YFR010W, strain ubp6, hits give low values 0.972 | locus YGL078C, strain dbp3, hits give low values 0.991 | locus YGL086W, strain mad1, hits give low values 0.967 | locus YGL167C, strain pmr1, hits give low values 0.969 | locus YGL173C, strain kem1, hits give low values 0.959 | locus YGL227W, strain vid30, hits give low values 0.968 | locus YGL240W, strain doc1, hits give low values 0.974 | locus YGL248W, strain PDE1, hits give low values 1.04 | locus YGL253W, strain hxk2, hits give low values 0.993 | locus YGR135W, strain pre9, hits give low values 1 | locus YGR229C, strain SMI1, hits give low values 1.05 | locus YGR252W, strain gcn5, hits give low values 1.15 | locus YHR013C, strain ard1, hits give low values 0.956 | locus YHR027C, strain rpn1, hits give low values 0.973 | [1] 0.992 and 0.957 | locus YHR079C, strain IRE1 (second series), hits give low values 0.988 | [2] 0.957 | locus YHR094C, strain hxt1, hits give low values 0.968 | locus YHR129C, strain ARP1, hits give low values 0.997 | locus YHR142W, strain chs7, hits give low values 1.02 | locus YHR200W, strain rpn10, hits give low values 0.979 | locus YIL066C, strain RNR3, hits give low values 1.02 | locus YIL073C, strain SPO22, hits give low values 0.967 | locus YIL125W, strain kgd1, hits give low values 0.98 | locus YIR030C, strain dcg1, hits give low values 0.979 | locus YJL092W, strain hpr5, hits give low values 0.985 | locus YJL095W, strain BCK1 (second series), hits give low values 0.985 | [3] 1.08 and 0.996 | locus YJL115W, strain asf1, hits give low values 0.975 | locus YJL129C, strain trk1, hits give low values 0.981 | locus YJL134W, strain LCB3, hits give low values 0.99 | locus YJL154C, strain vps35, hits give low values 0.96 | locus YJL164C, strain tpk1, hits give low values 1.01 | locus YJL166W, strain qcr8, hits give low values 0.979 | locus YJL168C, strain set2, hits give low values 0.991 | locus YJL187C, strain SWE1 (second series), hits give low values 1.04 | locus YJL187C, strain SWE1, hits give low values 0.972 | locus YJR043C, strain POL32, hits give low values 1.04 | [4] 0.905 | locus YKL009W, strain mrt4, hits give low values 0.963 | locus YKL068W, hits give low values 0.988 | locus YKL085W, strain MDH1 (second series), hits give low values 0.971 | locus YKL085W, strain MDH1, hits give low values 0.971 | locus YKL160W, strain elf1, hits give low values 1.04 | locus YKL190W, strain CNB1, hits give low values 0.991 | locus YKR001C, strain vps1, hits give low values 0.973 | locus YKR026C, strain gcn3, hits give low values 0.977 | locus YKR091W, strain srl3, hits give low values 0.973 | locus YLL001W, strain dnm1, hits give low values 0.999 | locus YLL026W, hits give low values 0.982 | locus YLL041C, strain sdh2, hits give low values 0.984 | locus YLR027C, strain aat2, hits give low values 0.987 | locus YLR039C, strain RIC1, hits give low values 1.04 | locus YLR058C, strain SHM2, hits give low values 1.02 | locus YLR102C, strain apc9, hits give low values 0.957 | [5] 1.04 | locus YLR221C, strain rsa3, hits give low values 1 | locus YLR258W, strain gsy2, hits give low values 0.963 | locus YLR262C, strain YPT6 (second series), hits give low values 1 | locus YLR262C, strain YPT6, hits give low values 1.04 | locus YLR268W, strain sec22, hits give low values 0.972 | locus YLR320W, strain mms22, hits give low values 0.989 | locus YLR330W, strain CHS5, hits give low values 0.984 | locus YLR342W, strain FKS1 (second series), hits give low values 1.03 | locus YLR342W, strain FKS1, hits give low values 0.959 | locus YLR357W, strain rsc2, hits give low values 0.963 | locus YLR370C, strain arc18, hits give low values 0.976 | locus YLR371W, strain rom2, hits give low values 0.968 | locus YLR384C, strain iki3, hits give low values 0.981 | locus YLR418C, strain cdc73, hits give low values 1.02 | locus YML016C, strain PPZ1, hits give low values 0.999 | locus YML032C, strain rad52, hits give low values 1 | locus YML120C, strain ndi1, hits give low values 0.987 | locus YML124C, strain tub3, hits give low values 0.973 | locus YMR058W, strain fet3, hits give low values 0.966 | locus YMR078C, strain ctf18, hits give low values 0.975 | locus YMR125W, strain sto1, hits give low values 0.914 | locus YMR129W, hits give low values 0.965 | locus YMR205C, strain PFK2, hits give low values 0.932 | locus YMR223W, strain ubp8, hits give low values 0.988 | locus YMR231W, strain pep5, hits give low values 0.968 | [6] 1.01 | [7] 1.24 | locus YNL067W, strain RPL9B, hits give low values 1.05 | locus YNL071W, strain lat1, hits give low values 0.977 | locus YNL153C, strain GIM3, hits give low values 1.05 | [8] 0.971 | locus YNL209W, strain ssb2, hits give low values 0.977 | locus YNL233W, strain BNI4, hits give low values 1.07 | locus YNL248C, strain rpa49, hits give low values 1.01 | locus YNL250W, strain rad50, hits give low values 0.965 | locus YNL271C, strain bni1, hits give low values 0.973 | locus YNL298W, strain CLA4, hits give low values 0.99 | locus YNL307C, strain MCK1, hits give low values 0.988 | locus YNL322C, strain KRE1 (second series), hits give low values 0.973 | locus YNL322C, strain KRE1, hits give low values 0.998 | locus YNR049C, strain mso1, hits give low values 0.966 | locus YNR052C, strain pop2, hits give low values 0.972 | locus YOL006C, strain TOP1, hits give low values 1.06 | locus YOL012C, strain htz1 1.34 | locus YOL147C, strain pex11, hits give low values 0.989 | locus YOR001W, strain rrp6, hits give low values 1.01 | locus YOR061W, strain CKA2, hits give low values 1.01 | locus YOR069W, strain VPS5, hits give low values 0.992 | locus YOR070C, strain gyp1, hits give low values 0.985 | locus YOR080W, strain dia2, hits give low values 0.965 | locus YOR083W, strain WHI5, hits give low values 1.05 | locus YOR106W, strain vam3, hits give low values 1.01 | locus YOR136W, strain idh2, hits give low values 0.979 | locus YOR144C, strain elg1, hits give low values 1 | locus YOR184W, strain ser1, hits give low values 0.963 | [9] 0.954 | locus YOR265W, strain rbl2, hits give low values 0.986 | locus YOR270C, strain vph1, hits give low values 0.975 | locus YOR290C, strain snf2, hits give low values 0.925 | locus YOR316C, strain cot1, hits give low values 0.974 | locus YPL051W, strain arl3, hits give low values 1 | locus YPL055C, strain LGE1, hits give low values 1.06 | locus YPL078C, strain atp4, hits give low values 1 | locus YPL106C, strain sse1, hits give low values 0.972 | locus YPL240C, strain hsp82, hits give low values 0.997 | [10] 0.998 | [11] 0.975 | locus YPR119W, strain clb2, hits give low values 0.96 | locus YPR141C, strain kar3, hits give low values 0.969 | locus YPR163C, strain tif3, hits give low values 0.992 | locus YPR167C, strain met16, hits give low values 0.941 | strain wtn01, hits give low values 0.979
